For experiment [1], the system named is MDA-MB-231. In words: cell viability relative to vehicle unstimulated control (fraction); higher = more viable cells. The conditions noted are these: pre-treatment time: 18 h then 24 h IFNg/TNF.
Experiment [2] relates to MDA-MB-231. In words: kynurenine production, fold change vs DMSO IFNg/TNF control; higher = more kynurenine produced (less inhibition). The conditions noted are these: pre-treatment time: 18 h then 24 h IFNg/TNF. The gist of the method:
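In 96-well plates, MDA-MB-231 cells (7 × 10^4/well) were given 24 h to settle, pre-treated for 18 h with each natural product in 0.1% DMSO, and stimulated for 24 h with IFNγ (1 U/ml) and TNF (6.25 ng/ml) at 37°C. Supernatants were processed with trichloroacetic acid and p-dimethylaminobenzaldehyde and read at 492 nm against 0–100 μM standards. In the first screening round, kynurenine production, as fold change over same-plate cytokine-stimulated vehicle wells, was averaged over duplicate plates.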

± gives the standard deviation of the averaged measurements.
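Wherever cell viability relative to vehicle unstimulated control is given: viability of the cells left after supernatant collection, read with Deep Blue dye added for 4 h, as absorbance at 570 nm minus 600 nm.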

`CN1CCC[C@@H]1CC(=O)C[C@@H]1CCCN1C` [Cuscohygrine] (compound dose: 10 uM): in the experiment with MDA-MB-231 [1], the cell viability turned out to be 0.977 ± 0.14. The kynurenine production in the experiment with MDA-MB-231 [2] came out at 0.962 ± 0.027.
In the case of `C=C(CCC=C(C)C)[C@H]1CC[C@]2(C)[C@@H]1[C@H](O)C[C@@H]1[C@@]3(C)CC[C@H](O)C(C)(C)[C@@H]3[C@@H](O[C@@H]3O[C@H](CO)[C@@H](O)[C@H](O)[C@H]3O)C[C@]12C` [Ginsenoside Rk3] (compound dose: 10 uM), the cell viability in the experiment on MDA-MB-231 [1] was determined as 0.96 ± 0.035. Also, the kynurenine production with MDA-MB-231 [2] was determined as 0.81 ± 0.11.
Taken in the same sequence, the figures for `COC(=O)C1=CO[C@@H](O[C@@H]2O[C@H](CO)[C@@H](O)[C@H](O)[C@H]2O)[C@@H]2[C@@H](C)CC(=O)[C@]12O` [Hastatoside] (compound dose: 10 uM) were 0.981 ± 0.017 and 0.797 ± 0.12.
On to `C/C=C(/C)C(=O)O[C@H]1[C@H](OC(C)=O)[C@@]2(CO)C(CC1(C)C)C1=CCC3[C@@]4(C)CCC(O[C@@H]5O[C@H](C(=O)O)[C@@H](O[C@@H]6O[C@H](CO)[C@@H](O)[C@H](O)[C@H]6O)[C@H](O)[C@H]5O[C@@H]5O[C@H](CO)[C@@H](O)[C@H](O)[C@H]5O)[C@](C)(CO)C4CC[C@@]3(C)[C@]1(C)C[C@H]2O.C/C=C(\C)C(=O)O[C@H]1[C@H](OC(C)=O)[C@@]2(CO)C(CC1(C)C)C1=CCC3[C@@]4(C)CCC(O[C@@H]5O[C@H](C(=O)O)[C@@H](O[C@@H]6O[C@H](CO)[C@@H](O)[C@H](O)[C@H]6O)[C@H](O)[C@H]5O[C@@H]5O[C@H](CO)[C@@H](O)[C@H](O)[C@H]5O)[C@](C)(CO)C4CC[C@@]3(C)[C@]1(C)C[C@H]2O` (stereo partly drawn) [Escin] (compound dose: 10 uM), for which, in the experiment on MDA-MB-231 [1], the cell viability stood at 0.911 ± 0.11. For the same compound, the kynurenine production in the experiment with MDA-MB-231 [2] was 1.14 ± 0.1.

Source of the values: the supplement of paper PMC13094657.
